# According to PubChem BioAssay AID624300 (Southern Research Specialized Biocontainment Screening …, 2012):
# Screen size: about 2,400 compounds; about 360 (15%) were called active. Only a sample is shown. Potency and affinity values are given separately. Values without a mark were called inactive.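 How the source made its calls: active means viability falls under 70% at one or more tested concentrations, taken as toxicity; inactive means viability stays over 70% at every dose.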
# Test: viability loss in HeLa cells – cytotoxicity control for MgcRacGAP inhibitor project, dose response (AID 624300);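 further: 100% = median of untreated control wells on the same plate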
# Conditions: CellTiter-Glo luminescence, 24 h; series mostly up to 100 µM; viability: at the top concentration
row,Compound,viability
1,c1ccc(CNC23CC4CC(CC(C4)C2)C3)nc1,100%
2,COc1ccc(S(=O)(=O)N2CCC(N3CCN(Cc4ccccc4)CC3)CC2)cc1,98.1%
3,O=C(CSc1cn[nH]n1)Nc1cccc(C(=O)O)c1,94.8%
4,CN(CCOc1ccc(Cl)c(Cl)c1)Cc1ccccc1,89.3%
5,Cc1cc(C)c(OCCCCN(C)Cc2ccccc2)c(C)c1,89.7%
6,Cc1ccc(OCCCCNC(C)(C)C)c([N+](=O)[O-])c1,95.7%
7,Cc1ccc(-n2[nH]c(=O)c3cccnc32)cc1,96.6%
8,Nc1ccc(N2CCN(C(=O)c3cccs3)CC2)cc1,103%
9,COc1cc(/C=N/Nc2nc3ccccc3s2)ccc1O,88.9%
10,COc1cc(/C=C/C(=O)OCC(=O)NCCCc2ccccc2)ccc1O,91.6%
11,CC(=O)Nc1n[nH]c(=S)s1,102%
12,O=C(N/N=C/c1sc2ccccc2c1O)c1cccc2ccccc12,88.4%
13,O=C(CNC(=O)c1ccc2c(c1)OCCO2)N/N=C/c1ccc(O)cc1O,109%
14,CN(C)/C=C1/C=C(c2ccccc2)OC1=O,106%
15,COc1cc(/C=N/N=C2/NC(=O)C(c3ccccc3)S2)ccc1O (stereo unspecified),92%
16,O=C(CN1CCCCCC1)NN(Cc1ccccc1)c1ccccc1,101%
17,S=C(NCCCN1CCOCC1)Nc1ccc(Nc2ccccc2)cc1,103%
18,COc1cc(CNc2ncc(-c3ccc(Br)cc3)n2C)cc(OC)c1O,99.2%
19,Cn1c(-c2ccccc2)cnc1NCc1ccc(-c2ccccc2)cc1,86.2%
20,Clc1ccccc1CNCc1ccc2c(c1)OCO2,97.4%
21,COc1ccccc1CNc1ncc(-c2ccccc2)n1C,81.4%
22,COc1ccc(CNc2ncc(-c3ccc(Br)cc3)n2C)cc1OC,93.4%
23,Cc1ccc(CNc2ncc(-c3ccccc3)n2C)o1,96.2%
24,O=C1c2ccccc2C(=O)N1/N=C/c1ccc(O)c(O)c1,98.4%
25,COc1ccc(C(=O)CCC(=O)Nc2cc(Cl)c(O)c(Cl)c2)cc1,103%
26,N#CC1=C(N)NC(=S)C(C(N)=O)C1c1ccc([N+](=O)[O-])cc1 (stereo unspecified),101%

row,Compound,viability
1,Cc1ccc(COC(=O)Cc2coc3cc(O)ccc23)cc1,109%
2,CCS(=O)(=O)c1cc([N+](=O)[O-])c(Sc2ccccc2N)s1,97.9%
3,CCOc1cc(/C=N/NC(=O)NN(C)c2ncc(C(F)(F)F)cc2Cl)ccc1O,104%
4,O=C(Cc1ccc(Cl)cc1)N/N=C/c1ccc(O)c(O)c1,104%
5,O=c1c(O)c(-c2ccc(O)c(O)c2)oc2cc(O)ccc12,93.5%
6,COC(=O)c1[nH]c2ccc(Cl)cc2c1NC(=O)Oc1ccccc1,90.4%
7,Cc1cc(-c2n[nH]c(=S)n2/N=C/c2cccc(O)c2)n[nH]1,97.6%
8,COc1ccc(NC2CCCN(C(=O)c3cccc(N4CCNC4=O)c3)C2)cc1 (stereo unspecified),91.8%
9,COc1ccc(Oc2c(-c3ccc(O)cc3O)n[nH]c2C)cc1,97.1%
10,COc1cccc(Oc2cn[nH]c2-c2ccc(O)cc2O)c1,96.4%
11,CC1=NN(C(N)=S)C(=O)C1N=Nc1ccc(O)cc1 (stereo unspecified),89.7%
12,O=C(O)c1ccc2c(c1)[C@@H]1C=CC[C@@H]1[C@H](c1ccccn1)N2,101%
13,CCN(CC)c1ccc(NC(=O)CNCc2ccccc2Cl)c(C)c1,89.4%
14,COc1ccc(CNc2ncc(-c3ccc(F)cc3)n2C)cc1OC,96.8%
15,COc1ccc(CNc2ncc(-c3ccccc3)n2C)c(OC)c1OC,95.8%
16,CCN1C(=O)c2ccc(C(=O)Nc3ccc(O)cc3C)cc2C1=O,103%
17,CCn1nc(CC(C)C)cc1C(=O)N1CCCC(Nc2ccc(OC)cc2)C1 (stereo unspecified),102%
18,CN1CCc2c1nc1ccccc1c2NC(=O)CN1CCCC1,102%
19,CC(C)NCC(=O)Nc1c2c(nc3ccccc13)CCC2,111%
20,Cc1sc2c3ccsc3ccc2[n+]1C,96.4%
21,CC(C)(C)N(Cc1ccc2c(c1)OCO2)C(=O)/C=C\S(=O)c1ccccc1 (stereo unspecified),99.4% [at 25 µM]
22,COc1ccc(C2NC(=O)C(C#N)=C(S)N2c2cccc(C)c2)cc1OC (stereo unspecified),95.3%
23,CN(C)CCO/N=C(\c1ccc(Br)cc1)c1cccnc1,94.7%
24,COC(=O)c1ccc(NCc2c(O)ccc(O)c2Br)cc1Cl,93.9%
25,COC(=O)c1ccc(C(=O)OCCCc2nc3ccc(N)cc3[nH]2)cc1,107%
26,CCOC(=O)c1[nH]c2ccccc2c1NC(=S)Nc1cccc(C)c1C,91.2%

row,Compound,viability
1,Cc1ccc(-c2n[nH]c(=S)n2/N=C/c2ccc(C(=O)O)cc2)cc1,94.9%
2,COc1ccc2cc(OCC(=O)NNC(=O)Nc3ccc(F)cc3)ccc2c1,105%
3,Oc1ccc(CCc2ccccn2)cc1,108%
4,CC(=O)NC(Cc1ccccc1)C(=O)Oc1ccc2ccccc2c1 (stereo unspecified),88.7%
5,CN1C(=O)/C(=C/C=C2/CCCN2C)N(C)C1=S,99.4%
6,Oc1ccc(Nc2ncnc3ccccc23)cc1,97.4%
7,Cc1nc(Nc2ccc(O)cc2)c2c3c(sc2n1)CCCC3,90.5%
8,Cc1cccc(Nc2c(-c3ccc(O)cc3)nc3ncccn23)c1,97.8%
9,COc1ccc(/C=N/N2CCN(C)CC2)cc1O,110%
10,O=c1nc2s/c(=C\c3ccc(-c4ccccc4[N+](=O)[O-])o3)c(=O)n2nc1-c1ccccc1,105%
11,CC1=NOC(=O)/C1=C\c1ccc(-c2ccc(Cl)c(C(=O)O)c2)o1,104%
12,C=CCn1c(SCC(=O)Nc2ccc(N(C)C)cc2)nnc1-c1cccc(C)c1,102%
13,COc1ccc(NC2CCCN(C(=O)CCC3=NNC(=O)CC3)C2)cc1 (stereo unspecified),99.2%
14,COc1ccc(N2CCN(S(=O)(=O)c3c(C)nc4scc(C)n4c3=O)CC2)cc1,93.2%
15,N/N=C(\Cc1cscn1)c1ccc(O)cc1O,99.1%
16,O=C(CN1CCN(c2ccc(O)cc2)CC1)Nc1ccc2c(c1)OCCCO2,104%
17,Nc1nc2c(s1)CCc1ccccc1-2,93.6%
18,COc1ccc2c(C)cc3n[nH]c(=S)n3c2c1,110%
19,NNc1ccc([N+](=O)[O-])c2[nH][nH]c(=O)c12,98.7%
20,COc1ccc(-c2cnnc(N/N=C/c3ccc(O)c(O)c3)n2)cc1,95.8%
21,Cc1nc2ccccc2nc1N/N=C/c1ccc(O)cc1,90.5%
22,COc1cc(/C=N/Nc2cc(C)nc(NS(=O)(=O)c3ccccc3)n2)ccc1O,102%
23,CN(C)c1ccc(/C=N\Nc2ccccn2)cc1,98.6%
24,Oc1ccc(C=NNc2nc3ccccc3s2)c(O)c1,90.4%
25,CCN(CC)c1ccc(/C=N/Nc2nc(C)cc(C)n2)c(O)c1,101%
26,COc1ccc(NCc2ccsc2)cc1,112%

row,Compound,viability
1,COc1ccc(NC2CCCN(C(=O)CN3CCOC3=O)C2)cc1 (stereo unspecified),99.7%
2,CC1(C)CC(=O)C(C=Nc2ccc(N)cc2)=C(O)C1,107%
3,COc1cc(/C=C/C(=O)OCC(=O)N2CC3(C)CC2CC(C)(C)C3)ccc1O (stereo unspecified),96%
4,Cn1c(=O)[nH]c(=O)c2c1[nH]c(=S)n2CCCc1ccccc1,101%
5,Cn1c(=O)c2[nH]c(=S)n(Cc3ccccc3)c2n(C)c1=O,92.9%
6,CN(C)c1ccc(NC(=S)NCC2CCCO2)cc1 (stereo unspecified),109%
7,Cc1sc2ccc3sccc3c2[n+]1C,94.5%
8,Cc1cc(N(C)C)ccc1N=Nc1ccc(N)cc1,96.7%
9,O=C(CN1CCN(c2ncccn2)CC1)N1CCCC1,102%
10,Cc1ccccc1SCC(=O)OCC(=O)Nc1ccc(N(C)C)cc1,107%
11,CCn1c(SCC(=O)Nc2ccc(N(C)C)cc2)nnc1-c1cccc(C)c1,98.4%
12,CC(C)c1nc(SCC(=O)Nc2ccc(N(C)C)cc2)c2ccccc2n1,101%
13,Cc1nc2ccc(C(=O)Nc3ccc(N(C)C)cc3)cc2s1,105%
14,COc1cc(/C=N/NC(=O)CNc2n[nH]c(=O)[nH]c2=O)ccc1O,96.4%
15,CSc1ccc(CN2CCC(N3CC(C)OC(C)C3)CC2)cc1 (stereo unspecified),86.2%
16,C=CCn1c(SCC(=O)c2ccc(O)c(O)c2)nnc1-c1cccc(OC)c1,100%
17,CCn1c(CSc2nc3ccccc3s2)nnc1SCC(=O)c1ccc(O)c(O)c1,90%
18,CN(C)c1ccc(NS(=O)(=O)c2ccc(Cl)cc2)cc1,90.5%
19,CS(=O)(=O)N1CCN(C2C3CC4CC(C3)CC2C4)CC1 (stereo unspecified),93.4%
20,COc1cc(/C=N/NC(=O)c2ccc(-n3cccc3)cc2)ccc1O,106%
21,O=C(N/N=C/c1ccc(O)cc1)c1cccc(C(F)(F)F)c1,90%
22,Fc1ccc(CN2CCN(C(c3ccccc3)c3ccccc3)CC2)cc1,102%
23,COc1cc(/C=N\NC(=O)c2ccc(Cn3nc([N+](=O)[O-])c(Cl)c3C)o2)ccc1O,92.3%
24,O=C(O)c1cc(N2C(=O)C=CC2=O)cc(N2C(=O)C=CC2=O)c1,107%
25,Oc1ccc2c(ccc3[nH]cnc32)c1,110%
26,Nc1ccc2[nH]c(=S)[nH]c2c1,96.2%

row,Compound,viability
1,Cc1ccc(Nc2n[nH]c(=S)s2)cc1,94.3%
2,COc1ccc(N2CCN(c3ccc(C(N)=O)cc3[N+](=O)[O-])CC2)cc1,95.6%
3,Cc1sc2ncnc(N(C)CCc3ccccn3)c2c1C,95%
4,CCOC(=O)c1c(C)[nH]sc1=S,97.5%
5,CCN(CC)c1ccc(NC(=O)CSC(=O)c2ccccc2)cc1,111%
6,CCN(CC)c1ccc(NC(=O)C2CCCC2)cc1,101%
7,CCN(CC)c1ccc(NC(=O)Nc2ccccc2)cc1,99.7%
8,CCN(CC)c1ccc(/C=N/O)cc1,99.6%
9,CCN(CC)c1ccc(/C=N/N2CCOCC2)c(O)c1,109%
10,CN(C)c1ccc(/C=N/N2CCN(Cc3ccccc3Cl)CC2)cc1,106%
11,CCOc1cc(/C=C2\SC(=O)N=C2N)ccc1O,92.6%
12,C=CCN(CC=C)C(=O)C1CCN(Cc2ccc(OCc3ccccc3)cc2)CC1,88.6%
13,CC1=CC(C)(C)N(C(=O)CNC2CCCC2)c2cc(C)ccc21,85.7%
14,COc1ccc(N2CCN(C(=O)NC3CCCCC3)CC2)cc1,100%
15,COc1cc(/C=N\NC(=O)c2c(C)nc3cc(C)ccn23)ccc1O,97%
16,O=C1C(Cl)=C(NCCc2ccccc2)C(=O)c2ccccc21,95.7%
17,COc1ccc(C=C2C(=O)c3ccccc3C2=O)cc1O,89%
18,O=S1(=O)N=C(Nc2ccc(O)cc2)c2ccccc21,99.3%
19,COc1ccc(O/C(=N\S(=O)(=O)c2ccccc2)c2ccccc2)cc1,103%
20,CN(C)c1ccc(NC(=O)CN2C(=O)c3ccccc3C2=O)cc1,101%
21,COc1ccc(Nc2ccc3ccccc3c2)cc1,91%
22,O=C(NN=Cc1ccc(O)cc1O)c1ccccc1NS(=O)(=O)c1cccs1,97.2%
